# Data as given in paper PMC12820563, “FoxP3 forms a head-to-head dimer in vivo and stabilizes its multimerization on adjacent microsatellites”.
# Over roughly 16,000 sequences, “rpm ratio (pull-down/input)” has its median near 0.94; the highest 2% begin near 1.7. Shown is part of a subset that was picked to be rich in the highest values.
# Molecular target: T1, MBP-FoxP1dN (Mus musculus, UniProt P58462 326-579)
# T1 sequence: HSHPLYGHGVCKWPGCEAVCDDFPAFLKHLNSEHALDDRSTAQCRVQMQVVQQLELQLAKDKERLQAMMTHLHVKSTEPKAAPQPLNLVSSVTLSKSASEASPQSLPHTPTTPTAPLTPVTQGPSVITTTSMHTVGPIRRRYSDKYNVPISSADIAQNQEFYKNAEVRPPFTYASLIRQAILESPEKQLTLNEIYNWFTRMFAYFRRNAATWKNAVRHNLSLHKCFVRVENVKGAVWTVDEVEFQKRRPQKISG
# Assay: PD-seq (MBP pull-down with sequencing); 20 mM Tris-HCl pH 7.5, 100 mM NaCl, 1.5 mM MgCl2, 0.4 uM protein, 0.1 uM dsDNA library, 30 min, room temperature, amylose pull-down; high values mean tight binding
# Conditions: protein: recombinant; tags: His6-MBP; chain copies: 2; dsDNA, one strand shown
# Method in brief: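 Amylose resin was used to capture complexes formed during 30 min at room temperature in Tris pH 7.5 buffer with NaCl and MgCl2 between 0.4 µM His6-MBP-tagged mouse FoxP3 or FoxP1 fragment lacking the N-terminus, expressed in E. coli, and 0.1 µM Klenow-filled double-stranded degenerate DNA library. After three washes, the DNA was released with proteinase K, barcoded by PCR and sequenced on Illumina. Binding is pooled-replicate reads-per-million enrichment, pull-down over input.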
row,Sequence,binding signal
1,GATGATTGTTCTCCCAGCTGATGAATTAGACATATCGAGTAAACAAATTTTCCTAATCTTTCTGTTCAAGCGCCATCTAC,1.06 RPM ratio (pull-down/input)
2,GATGATTGTTCTCCCAGCTGATGAATTACTATAATCGAGTAAACAAATTTTCCTAATCTTTCTGTTCAAGCGCCATCTAC,1.27 RPM ratio (pull-down/input)
3,GATGATTGTTCTCCCAGCTGATGAATTCCCCTCTTCGAGTAAACAAATTTTCCTAATCTTTCTGTTCAAGCGCCATCTAC,0.821 RPM ratio (pull-down/input)
4,GATGATTGTTCTCCCAGCTGATGAATTGGTGTAATCGAGTAAACAAATTTTCCTAATCTTTCTGTTCAAGCGCCATCTAC,1.49 RPM ratio (pull-down/input)
5,GATGATTGTTCTCCCAGCTGATGAATTGTGCCTGTCGAGTAAACAAATTTTCCTAATCTTTCTGTTCAAGCGCCATCTAC,0.964 RPM ratio (pull-down/input)
6,GATGATTGTTCTCCCAGCTGATGAATTGTAAATATCGAGTAAACAAATTTTCCTAATCTTTCTGTTCAAGCGCCATCTAC,2.72 RPM ratio (pull-down/input)
7,GATGATTGTTCTCCCAGCTGATGAATTGTATCAATCGAGTAAACAAATTTTCCTAATCTTTCTGTTCAAGCGCCATCTAC,1.25 RPM ratio (pull-down/input)
8,GATGATTGTTCTCCCAGCTGATGAATTTTATTTTTCGAGTAAACAAATTTTCCTAATCTTTCTGTTCAAGCGCCATCTAC,1.96 RPM ratio (pull-down/input)
9,GATGATTGTTCTCCCAGCTGATGAATTGGTCAGGTCGAGTAAACAAATTTTCCTAATCTTTCTGTTCAAGCGCCATCTAC,0.794 RPM ratio (pull-down/input)
10,GATGATTGTTCTCCCAGCTGATGAATTTATTGAATCGAGTAAACAAATTTTCCTAATCTTTCTGTTCAAGCGCCATCTAC,1.28 RPM ratio (pull-down/input)
11,GATGATTGTTCTCCCAGCTGATGAATTGTTGGTGTCGAGTAAACAAATTTTCCTAATCTTTCTGTTCAAGCGCCATCTAC,1.8 RPM ratio (pull-down/input)
12,GATGATTGTTCTCCCAGCTGATGAATTCATCTTATCGAGTAAACAAATTTTCCTAATCTTTCTGTTCAAGCGCCATCTAC,0.961 RPM ratio (pull-down/input)
13,GATGATTGTTCTCCCAGCTGATGAATTTATGATATCGAGTAAACAAATTTTCCTAATCTTTCTGTTCAAGCGCCATCTAC,1.33 RPM ratio (pull-down/input)
14,GATGATTGTTCTCCCAGCTGATGAATTTATGTGATCGAGTAAACAAATTTTCCTAATCTTTCTGTTCAAGCGCCATCTAC,1.21 RPM ratio (pull-down/input)
15,GATGATTGTTCTCCCAGCTGATGAATTTCATGTTTCGAGTAAACAAATTTTCCTAATCTTTCTGTTCAAGCGCCATCTAC,0.998 RPM ratio (pull-down/input)
16,GATGATTGTTCTCCCAGCTGATGAATTATATCAATCGAGTAAACAAATTTTCCTAATCTTTCTGTTCAAGCGCCATCTAC,1.16 RPM ratio (pull-down/input)
17,GATGATTGTTCTCCCAGCTGATGAATTATCTTTATCGAGTAAACAAATTTTCCTAATCTTTCTGTTCAAGCGCCATCTAC,1.09 RPM ratio (pull-down/input)

row,Sequence,binding signal
1,GATGATTGTTCTCCCAGCTGATGAATTATGATGTTCGAGTAAACAAATTTTCCTAATCTTTCTGTTCAAGCGCCATCTAC,1.22 RPM ratio (pull-down/input)
2,GATGATTGTTCTCCCAGCTGATGAATTTGTGTTTTCGAGTAAACAAATTTTCCTAATCTTTCTGTTCAAGCGCCATCTAC,2.61 RPM ratio (pull-down/input)
3,GATGATTGTTCTCCCAGCTGATGAATTCTCGTCATCGAGTAAACAAATTTTCCTAATCTTTCTGTTCAAGCGCCATCTAC,0.998 RPM ratio (pull-down/input)
4,GATGATTGTTCTCCCAGCTGATGAATTCAGACGTTCGAGTAAACAAATTTTCCTAATCTTTCTGTTCAAGCGCCATCTAC,0.787 RPM ratio (pull-down/input)
5,GATGATTGTTCTCCCAGCTGATGAATTCGGGTTCTCGAGTAAACAAATTTTCCTAATCTTTCTGTTCAAGCGCCATCTAC,0.806 RPM ratio (pull-down/input)
6,GATGATTGTTCTCCCAGCTGATGAATTTATTTACTCGAGTAAACAAATTTTCCTAATCTTTCTGTTCAAGCGCCATCTAC,2.5 RPM ratio (pull-down/input)
7,GATGATTGTTCTCCCAGCTGATGAATTTGTTGGGTCGAGTAAACAAATTTTCCTAATCTTTCTGTTCAAGCGCCATCTAC,1.56 RPM ratio (pull-down/input)
8,GATGATTGTTCTCCCAGCTGATGAATTTGGGTCTTCGAGTAAACAAATTTTCCTAATCTTTCTGTTCAAGCGCCATCTAC,0.904 RPM ratio (pull-down/input)
9,GATGATTGTTCTCCCAGCTGATGAATTTGCGATATCGAGTAAACAAATTTTCCTAATCTTTCTGTTCAAGCGCCATCTAC,1.19 RPM ratio (pull-down/input)
10,GATGATTGTTCTCCCAGCTGATGAATTAGACTTCTCGAGTAAACAAATTTTCCTAATCTTTCTGTTCAAGCGCCATCTAC,0.789 RPM ratio (pull-down/input)
11,GATGATTGTTCTCCCAGCTGATGAATTGTTGTCGTCGAGTAAACAAATTTTCCTAATCTTTCTGTTCAAGCGCCATCTAC,2.33 RPM ratio (pull-down/input)
12,GATGATTGTTCTCCCAGCTGATGAATTTCTTTCGTCGAGTAAACAAATTTTCCTAATCTTTCTGTTCAAGCGCCATCTAC,0.887 RPM ratio (pull-down/input)
13,GATGATTGTTCTCCCAGCTGATGAATTTTGTGTGTCGAGTAAACAAATTTTCCTAATCTTTCTGTTCAAGCGCCATCTAC,1.48 RPM ratio (pull-down/input)
14,GATGATTGTTCTCCCAGCTGATGAATTTGCTTTTTCGAGTAAACAAATTTTCCTAATCTTTCTGTTCAAGCGCCATCTAC,1.21 RPM ratio (pull-down/input)
15,GATGATTGTTCTCCCAGCTGATGAATTTTGTATGTCGAGTAAACAAATTTTCCTAATCTTTCTGTTCAAGCGCCATCTAC,1.54 RPM ratio (pull-down/input)
16,GATGATTGTTCTCCCAGCTGATGAATTGGGTGCTTCGAGTAAACAAATTTTCCTAATCTTTCTGTTCAAGCGCCATCTAC,0.861 RPM ratio (pull-down/input)
